CHX counter = counter-screen for Shiga toxin inhibitors: cycloheximide protein synthesis inhibition; cell reporter, cycloheximide protein synthesis inhibition counterscreen; max response, %; AID 2314; 12% of 300,000 active; in the data active = max response mostly above about 13%, no sharp cut-off; inactive = mostly below about 14%; also: read at 38.3 µM for the half of the compounds with a filed dose; 0% is about no effect
LASV entry inh = blocks Lassa virus binding to or entry into cells; Lassa virus pseudotype entry inhibition, cell reporter; 1.2% of 300,000 active; Potency, µM (doses to about 37.9 µM), without a hit: at the top dose activity change, negative = inhibition, most hits filed as inhibitors; calls by dose curve; tested in HEK293 cells; also: potency is read from the fitted curve at half-maximal effect; % is scaled to controls: 0 for no effect and ±100 for the full control effect; nearly all actives have a fitted effect of over 50% in size
MARV entry inh = inhibitors of Marburg virus binding or cell entry. Marburg virus pseudotyped entry inhibition, cell reporter. Potency, µM (titrated, usually from 37.8 µM), without a hit: top-dose activity change, negative = inhibition, hits mostly inhibitors. 1.8% of 300,000 active. AID 540276; calls by dose curve; tested in HEK293 cells; also: potency is read from the fitted curve at half-maximal effect; % is scaled to controls: 0 for no effect and ±100 for the full control effect
Shiga inhibitor = blocks Shiga toxin action in Vero cells; Vero cells, Shiga toxin protein synthesis inhibition reporter; inhibition, % at 38.7 µM; 9.2% of 290,000 active; in the data active = inhibition mostly above about 28%, no sharp cut-off; inactive = mostly below about 43%; also: 0% is about no effect
Starred values were filed as active, the others as inactive; [ ] = remark or other dose. Only some compounds are listed: those with a hit (about 12% of all), similar ones and a draw of the others.

`CCOC(=O)c1ccc(-c2n[nH]c(=O)c3ccccc23)cc1` gave CHX counter -2, LASV entry inh 22%, MARV entry inh -4% and Shiga inhibitor -22.
Screening CC1(c2ccc(OC(F)F)cc2)NC(=O)N(CC(=O)Nc2ccccc2)C1=O (centres undefined) returned CHX counter 19*, LASV entry inh -43%, MARV entry inh 20%[46.1 µM] and Shiga inhibitor 72*.
For N/C(CN1CCCC1=O)=N\OC(=O)c1ccc(Cl)cc1 the results were CHX counter 15*, LASV entry inh inconclusive, MARV entry inh 1% and Shiga inhibitor -4.
`Cc1ccc(NC(=O)CN2C(=O)c3ccccc3Sc3ncccc32)c(C)c1` gave LASV entry inh -1%[46.1 µM].
For COc1cccc(OC)c1C(=O)N1CCN(C(=O)c2ccc(-c3ccccc3)cc2)CC1 the results were CHX counter 5, LASV entry inh inconclusive, MARV entry inh 27%[46.1 µM] and Shiga inhibitor -4.
Screening Cc1nn(-c2nc3ccccc3s2)c(C)c1Oc1ccccc1O returned CHX counter 32*, LASV entry inh inconclusive, MARV entry inh 4.6µM* and Shiga inhibitor 72*.
Screening Clc1ccc(/C(Cc2nc3ccccc3[nH]2)=N\Nc2ccccc2)cc1 returned CHX counter 37*, LASV entry inh inconclusive, MARV entry inh inconclusive and Shiga inhibitor 34*.
Screening CC(=O)N1c2ccc(S(=O)(=O)NCCC(=O)Nc3ncccc3C)cc2CC1C (centres undefined) returned CHX counter -3, LASV entry inh 3%[46.1 µM], MARV entry inh 11%[46.1 µM] and Shiga inhibitor -3.
`COCc1nc(-c2ccc(-c3ccc(C)cc3)nc2OC)no1` gave CHX counter 33*, LASV entry inh 0%, MARV entry inh 14% and Shiga inhibitor 116*.
Screening Cc1onc(-c2ccccc2Cl)c1C(=O)Nc1nnc(-c2ccc(Br)cc2)s1 returned CHX counter 22* and Shiga inhibitor 14.
`CCOC(=O)[C@H](C)Sc1nc(-c2cccs2)ccc1C#N` gave MARV entry inh -1%.
`CC(C)CN(CC(C)C)CC(O)Cn1cc(/C=C/C(=O)c2ccccc2)c2ccccc21` (centres undefined) gave LASV entry inh inconclusive and MARV entry inh 2%[46.1 µM].
Screening CC(=O)c1cccc(NC(=O)c2csc3c2CCCCC3)c1 returned CHX counter 37*, LASV entry inh 7%, MARV entry inh inconclusive and Shiga inhibitor 55*.
For COc1ccc(C2CC(C)(c3ccc(OC)cc3OC)Nc3ccccc3N2)c(OC)c1 (centres undefined) the results were CHX counter 30*, LASV entry inh 13%, MARV entry inh 2%[46.1 µM] and Shiga inhibitor 63*.
O=C(N/N=C1/CCSC1)c1cccc([N+](=O)[O-])c1 was read as CHX counter -1, LASV entry inh 16%, MARV entry inh -2% and Shiga inhibitor 50*.
Cc1nc(Nc2ccccc2)sc1C(=O)c1ccccc1 was read as CHX counter 47*, LASV entry inh inconclusive, MARV entry inh 9%[46.1 µM] and Shiga inhibitor 58*.
CC(=O)c1cccc(NC(=O)/C(=C\c2ccco2)NC(=O)c2cccs2)c1 was read as CHX counter 13*, LASV entry inh 1%, MARV entry inh -6% and Shiga inhibitor 29*.
C=CCn1c(-c2cccc(OC)c2)nc2nc3ccccc3nc21 was read as CHX counter 32*, LASV entry inh 4%, MARV entry inh 8% and Shiga inhibitor 18.
CN(C)c1ccc(CNc2ccccn2)cc1 was read as CHX counter 27*, LASV entry inh inconclusive, MARV entry inh inconclusive and Shiga inhibitor 43*.
For COc1cc2oc(=O)cc(-c3ccc(-c4ccc(O)cc4)cc3)c2c(OC)c1OC the results were CHX counter 6 and Shiga inhibitor inactive.
Screening O=C(c1ccc(Cl)cc1)c1coc2ccc(O)cc12 returned CHX counter 43*, LASV entry inh inconclusive, MARV entry inh 5% and Shiga inhibitor 73*.
For COc1ccc(NC(=O)c2cc(-c3ccc4c(c3)OCO4)on2)cc1 the results were CHX counter 6, LASV entry inh 1%, MARV entry inh inconclusive and Shiga inhibitor -8.
`COc1cc(N=Nc2ccccc2C(=O)O)ccc1O` gave CHX counter 5 and Shiga inhibitor 14.
`COc1ccc(C(=O)NC(=S)N(C)C2CCCCC2)cc1Br` gave CHX counter -1 and Shiga inhibitor -8.
`O=C(c1cccs1)N1CCC(c2nc3c(nnn3Cc3ccccc3Cl)c(=O)[nH]2)CC1` gave CHX counter -2, LASV entry inh 7.9µM*, MARV entry inh -7%[46.1 µM] and Shiga inhibitor -7.
CC(C)(C)C(=O)c1cnc(Nc2ccccc2Cl)s1 was read as CHX counter 59*, LASV entry inh -29%, MARV entry inh 0% and Shiga inhibitor 67*.
O=c1[nH]c(=O)n(Cc2ccco2)c2c1C(C(F)(F)F)(C(F)(F)F)N=C(Cc1ccccc1)N2 was read as CHX counter 12, LASV entry inh -24%, MARV entry inh -6% and Shiga inhibitor -24.
For Cc1ccc(C)c2sc(N)nc12 the results were CHX counter -3 and Shiga inhibitor 1.
For CCc1nc2c(oc3ccccc32)c(=O)[nH]1 the results were CHX counter 22*, LASV entry inh 24%, MARV entry inh inconclusive and Shiga inhibitor 35.
Screening Cc1cccc2cc3c(N)c(C(=O)Nc4ccc(N5CCOCC5)cc4)sc3nc12 returned CHX counter 1, LASV entry inh 13µM*, MARV entry inh inconclusive and Shiga inhibitor 6.
Screening N/C(=N\OC(=O)Cc1ccccc1)c1ccccc1Cl returned CHX counter 59* and Shiga inhibitor 94*.
Screening Cc1cc(F)ccc1S(=O)(=O)N1CCCOC1CNC(=O)C(=O)NCCCN1CCOCC1 (centres undefined) returned CHX counter 9, LASV entry inh inconclusive, MARV entry inh -1% and Shiga inhibitor -13.
`CCn1c(SCC(=O)N2CCC(C)CC2)nc2c(c1=O)SC(C)C2` (centres undefined) gave CHX counter -2 and Shiga inhibitor -8.
